The record followed here is PubChem BioAssay (Tox21).

Values without a mark were called inactive. Results filed as inconclusive are left out. Active and inactive are the calls of the source. Unless noted, the call rests on the fitted dose curve.

Test [1] in a line: qHTS assay to identify small molecule agonists of the estrogen receptor beta (ER-beta) signaling pathway - cell viability counter screen (AID 1259380; active means well fitted curve in the direction sought with a large enough effect in the repeat runs; an effect the other way counts as inactive or inconclusive; further: nearly all actives have a fitted effect of over 30% in size; further: potency means the concentration at half of the fitted maximal effect). Particulars: ER-beta-bla HEK293T viability, CellTiter-Glo luminescence, 16 h; series mostly up to 92.4 µM. The procedure, abridged: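 Cells used were ER-beta-UAS-bla HEK293T in medium with 2% charcoal-stripped FBS. They were treated for 16 hr at 37C. Viability came from CellTiter-Glo luminescence.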
In general terms: In qHTS, concentration-response curves come from the screen itself.

Test [2] is described as follows: qHTS assay to identify small molecule antagonists of the estrogen receptor beta (ER-beta) signaling pathway - cell viability counter screen (AID 1259382; active means well fitted curve in the direction sought with a large enough effect in the repeat runs; an effect the other way counts as inactive or inconclusive; further: nearly all actives have a fitted effect of over 55% in size; further: potency means the concentration at half of the fitted maximal effect). Particulars: ER-beta-UAS-bla HEK293T viability, CellTiter-Glo luminescence, 16 h; series mostly up to 92.4 µM. In a few lines:
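Agonist-stimulated (1nM E2) ER-beta-UAS-bla HEK293T cells are incubated with library compounds for 16 hr at 37C. Cell viability is then assessed in the reporter-assay wells by adding CellTiter-Glo and reading luminescence after 30 min.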

For test [3], the target named is Estrogen receptor (Homo sapiens) (UniProt P03372). In words: qHTS assay to identify small molecule agonists of the estrogen receptor alpha (ER-alpha) signaling pathway in the presence of an antagonist (AID 1259383). Further: nearly all actives have a fitted effect of over 15% in size. Further: potency means the concentration at half of the fitted maximal effect. On activation: top concentration of the series differs between compounds. The conditions noted are these: VM7Luc4E2 cells, ERE-luciferase, +ICI-182,780, 22 h; series mostly up to 92.4 µM. The procedure, abridged:
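Using VM7Luc4E2 cells seeded 24hr before treatment, antagonist ICI-182,780 (10.0nM final) was added, followed by compounds at 15 concentrations. Plates incubated 22hr; ONE-Glo luminescence quantified reporter activity.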

Test [4] in a line: qHTS assay to identify small molecule agonists or antagonists of the thyroid stimulating hormone receptor (TSHR) signaling pathway - wild type cell line counter screen (AID 1259384). The conditions noted are these: HEK293 wild type, cAMP HTRF counter-screen; series mostly up to 92.4 µM. The procedure, abridged:
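Counter screen in untransfected Hek293: compounds (15-point titration, triplicate) plus phosphodiesterase inhibitor Ro20-1724 added after 18 h plating; 30 min RT. Intracellular cAMP via competitive d2/cryptate immunoassay, 1 h incubation.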

Test [5] deals with Thyrotropin receptor (Homo sapiens) (UniProt P16473). In words: qHTS assay to identify small molecule antagonists of the thyroid stimulating hormone receptor (TSHR) signaling pathway (AID 1259385). Further: nearly all actives have a fitted effect of over 20% in size. Further: potency means the concentration at half of the fitted maximal effect. Particulars: TSHR-HEK293 cAMP HTRF, TSH-stimulated antagonist mode; series mostly up to 92.4 µM. The procedure, abridged:
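Antagonist mode: compound-treated TSHR-expressing HEK293 cells were stimulated with 1.5 ng/mL TSH (final) in presence of Ro20-1724 for 30 min at RT. HTRF cAMP detection after 1 h; each compound tested at 15 concentrations, triplicate.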

A short description of test [6]: qHTS assay to identify small molecule agonists of the estrogen receptor alpha (ER-alpha) signaling pathway in the presence of an antagonist - cell viability counter screen (AID 1259386; active means well fitted curve in the direction sought with a large enough effect in the repeat runs; an effect the other way counts as inactive or inconclusive;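 further: cells exposed to compounds for 22 h at 37 °C before the viability read; nearly all actives have a fitted effect of over 30% in size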; further: potency means the concentration at half of the fitted maximal effect). The conditions noted are these: VM7Luc4E2 viability, CellTiter-Fluor fluorescence, 22 h; series mostly up to 92.4 µM. The procedure, abridged: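 ICI-182,780 at 10.0nM final accompanies the compound titration (15 concentrations, 22hr, 37C) on VM7Luc4E2 cells. The CellTiter-Fluor fluorescence readout runs in the same wells as the luciferase assay.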

Test [7] deals with Progesterone receptor (Homo sapiens) (UniProt P06401). Briefly: qHTS assay to identify small molecule antagonists of the progesterone receptor (PR) signaling pathway (AID 1346795; active means well fitted inhibition curve with a large enough effect in the signal ratio in the repeat runs, not every such curve was filed as active; the % refers to the signal ratio; further: potency means the concentration at half of the fitted maximal effect). Particulars: PR-UAS-bla HEK293T, beta-lactamase FRET ratio, 16 h; series mostly up to 92.4 µM. The procedure, abridged: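 Stimulus R5020 at 1 nM final; cells HEK293T PR-UAS-bla; medium with 2% charcoal-stripped FBS; compound exposure 16 hr at 37C, 5% CO2; detection by FRET beta-lactamase substrate, 2 hr, room temperature.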
Sequence of Progesterone receptor (Homo sapiens) (P06401 whole entry, looked up): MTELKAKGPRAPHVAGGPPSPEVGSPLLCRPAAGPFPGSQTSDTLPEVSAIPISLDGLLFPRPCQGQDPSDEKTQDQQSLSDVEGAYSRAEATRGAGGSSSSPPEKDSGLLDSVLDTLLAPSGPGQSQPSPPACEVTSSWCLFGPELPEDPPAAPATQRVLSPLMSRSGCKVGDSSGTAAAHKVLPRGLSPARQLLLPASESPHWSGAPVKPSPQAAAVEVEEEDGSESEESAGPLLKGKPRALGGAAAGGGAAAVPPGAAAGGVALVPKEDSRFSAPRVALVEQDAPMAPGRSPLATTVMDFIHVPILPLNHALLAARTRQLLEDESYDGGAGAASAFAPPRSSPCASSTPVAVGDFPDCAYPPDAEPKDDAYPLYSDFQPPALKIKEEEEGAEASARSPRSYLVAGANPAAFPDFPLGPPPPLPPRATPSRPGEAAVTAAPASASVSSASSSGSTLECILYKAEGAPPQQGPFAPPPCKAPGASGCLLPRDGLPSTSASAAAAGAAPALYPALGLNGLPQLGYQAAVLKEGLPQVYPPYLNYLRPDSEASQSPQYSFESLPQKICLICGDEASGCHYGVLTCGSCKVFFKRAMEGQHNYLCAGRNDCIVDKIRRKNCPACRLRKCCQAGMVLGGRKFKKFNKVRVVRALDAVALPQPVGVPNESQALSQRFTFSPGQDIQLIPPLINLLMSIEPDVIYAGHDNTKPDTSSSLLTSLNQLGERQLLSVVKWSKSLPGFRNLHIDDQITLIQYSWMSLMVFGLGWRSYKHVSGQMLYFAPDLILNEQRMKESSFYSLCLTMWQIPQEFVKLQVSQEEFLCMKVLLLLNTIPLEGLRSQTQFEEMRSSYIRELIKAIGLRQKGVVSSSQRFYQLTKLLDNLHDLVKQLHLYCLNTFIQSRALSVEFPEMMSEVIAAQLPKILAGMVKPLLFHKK

The target is the same in test [8]. In words: qHTS assay to identify small molecule agonists of the progesterone receptor (PR) signaling pathway (AID 1346784). Further: nearly all actives have a fitted effect of over 30% in size. The conditions noted are these: PR-UAS-bla HEK293T, beta-lactamase FRET ratio, 16 h; series mostly up to 92.4 µM. The procedure, abridged: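 Reporter assay, GripTite PR-UAS-bla HEK 293T cells: 16 hr exposure to DMSO-dissolved compounds at 37C, 5% CO2, in steroid-depleted (2% charcoal-stripped FBS) medium; beta-lactamase measured by FRET fluorescence.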

Test [9] addresses Androgen receptor (Homo sapiens) (UniProt P10275). In words: qHTS assay to identify small molecule agonists of the androgen receptor (AR) signaling pathway in the presence of an antagonist (AID 1259381). Further: nearly all actives have a fitted effect of over 15% in size. Particulars: MDA-kb2 MMTV-luciferase, AR agonist + nilutamide, 16 h; series mostly up to 92.4 µM. The procedure, abridged: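 Using human MDA-kb2 cells with an MMTV promoter–luciferase construct (AR and GR response elements), agonist activity is scored under 3.0uM nilutamide (final) co-treatment; 16hr incubation, 37C, luminescence readout via ONE-Glo.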

Test [10] can be described thus: qHTS assay to identify small molecule agonists of the androgen receptor (AR) signaling pathway in the presence of an antagonist - cell viability counter screen (AID 1259379; active means well fitted curve in the direction sought with a large enough effect in the repeat runs; an effect the other way counts as inactive or inconclusive;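 further: MDA-kb2 human breast cancer cells carrying an MMTV luciferase reporter; nearly all actives have a fitted effect of over 25% in size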). Particulars: MDA-kb2 viability, CellTiter-Fluor, 16 h; series mostly up to 92.4 µM. The procedure, abridged:
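A CellTiter-Fluor read-out measured viability of MDA-kb2 reporter cells (MMTV promoter with AR and GR response elements). Treatment: nilutamide 3.0uM final with compounds at 15 concentrations, 16 hr, 37C, 0% CO2.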
On the % scale 0 is the no-effect control and ±100 the full control effect.

Sequence of Androgen receptor (Homo sapiens) (P10275 whole entry, looked up): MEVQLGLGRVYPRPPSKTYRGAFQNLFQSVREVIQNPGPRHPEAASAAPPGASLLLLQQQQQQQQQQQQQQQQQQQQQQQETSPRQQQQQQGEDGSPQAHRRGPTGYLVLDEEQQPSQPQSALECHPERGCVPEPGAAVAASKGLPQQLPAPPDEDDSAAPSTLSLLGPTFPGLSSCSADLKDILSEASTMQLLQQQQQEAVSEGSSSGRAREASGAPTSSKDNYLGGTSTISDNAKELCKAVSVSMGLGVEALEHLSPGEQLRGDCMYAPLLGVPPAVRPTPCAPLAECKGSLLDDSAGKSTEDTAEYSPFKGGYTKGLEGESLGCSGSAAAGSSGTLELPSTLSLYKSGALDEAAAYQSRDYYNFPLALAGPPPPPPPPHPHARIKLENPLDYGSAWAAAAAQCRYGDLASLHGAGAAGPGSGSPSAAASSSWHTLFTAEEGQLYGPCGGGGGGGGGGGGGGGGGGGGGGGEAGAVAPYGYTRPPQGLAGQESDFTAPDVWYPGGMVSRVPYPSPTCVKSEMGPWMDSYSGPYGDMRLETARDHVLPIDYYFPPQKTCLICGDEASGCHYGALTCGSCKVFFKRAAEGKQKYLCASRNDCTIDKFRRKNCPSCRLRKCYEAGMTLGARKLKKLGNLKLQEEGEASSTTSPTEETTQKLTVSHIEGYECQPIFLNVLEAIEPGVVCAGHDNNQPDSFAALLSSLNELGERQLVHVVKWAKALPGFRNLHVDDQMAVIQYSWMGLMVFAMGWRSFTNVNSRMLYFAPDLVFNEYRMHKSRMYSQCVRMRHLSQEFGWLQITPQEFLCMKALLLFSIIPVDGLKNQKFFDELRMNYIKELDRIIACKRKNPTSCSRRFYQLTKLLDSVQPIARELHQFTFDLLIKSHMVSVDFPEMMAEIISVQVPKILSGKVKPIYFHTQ
Sequence of Thyrotropin receptor (Homo sapiens) (P16473 whole entry, looked up): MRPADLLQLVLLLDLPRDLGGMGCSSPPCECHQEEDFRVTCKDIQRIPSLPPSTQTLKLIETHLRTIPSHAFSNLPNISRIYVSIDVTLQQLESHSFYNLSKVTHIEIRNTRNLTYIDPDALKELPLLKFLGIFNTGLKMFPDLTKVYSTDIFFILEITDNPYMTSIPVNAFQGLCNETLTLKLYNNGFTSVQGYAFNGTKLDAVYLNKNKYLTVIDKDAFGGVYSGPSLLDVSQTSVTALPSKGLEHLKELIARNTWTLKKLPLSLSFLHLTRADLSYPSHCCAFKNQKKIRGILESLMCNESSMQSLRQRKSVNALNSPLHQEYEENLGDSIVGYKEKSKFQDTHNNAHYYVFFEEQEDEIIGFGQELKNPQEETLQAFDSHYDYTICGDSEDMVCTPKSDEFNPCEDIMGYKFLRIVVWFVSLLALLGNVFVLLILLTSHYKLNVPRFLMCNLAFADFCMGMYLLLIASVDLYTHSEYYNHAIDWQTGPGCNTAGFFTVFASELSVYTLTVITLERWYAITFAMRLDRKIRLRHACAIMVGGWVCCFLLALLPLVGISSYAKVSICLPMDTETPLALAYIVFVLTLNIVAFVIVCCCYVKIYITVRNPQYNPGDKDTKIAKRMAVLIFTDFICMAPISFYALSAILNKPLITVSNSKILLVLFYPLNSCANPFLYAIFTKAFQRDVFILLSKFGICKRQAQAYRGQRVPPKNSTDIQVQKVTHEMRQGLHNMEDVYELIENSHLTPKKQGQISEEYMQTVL
Sequence of Estrogen receptor (Homo sapiens) (P03372 whole entry, looked up): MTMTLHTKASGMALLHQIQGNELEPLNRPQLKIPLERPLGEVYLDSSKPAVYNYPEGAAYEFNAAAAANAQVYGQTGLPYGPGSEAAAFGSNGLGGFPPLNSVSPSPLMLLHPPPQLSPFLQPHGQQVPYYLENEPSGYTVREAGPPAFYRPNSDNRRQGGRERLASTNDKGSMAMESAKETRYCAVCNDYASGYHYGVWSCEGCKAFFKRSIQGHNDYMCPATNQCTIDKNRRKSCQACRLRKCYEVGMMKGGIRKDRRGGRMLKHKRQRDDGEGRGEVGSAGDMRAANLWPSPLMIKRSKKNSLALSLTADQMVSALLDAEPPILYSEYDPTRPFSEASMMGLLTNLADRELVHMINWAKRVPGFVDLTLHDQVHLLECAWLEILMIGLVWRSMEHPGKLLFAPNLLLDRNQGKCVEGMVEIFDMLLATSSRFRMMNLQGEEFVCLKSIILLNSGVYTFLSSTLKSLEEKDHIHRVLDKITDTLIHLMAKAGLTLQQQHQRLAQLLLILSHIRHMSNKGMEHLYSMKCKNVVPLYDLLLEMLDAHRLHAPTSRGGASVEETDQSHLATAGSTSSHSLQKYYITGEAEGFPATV

Turning to `CCN(CC)c1ccc(N=Nc2ccccc2)cc1`, the Potency is 17.2 µM (active) in test [1]; 30.6 µM (active) in test [2]; 0.193 µM (active) in test [3]; 68.6 µM (active) in test [5]; 30.6 µM (active) in [6]; 19.3 µM (active) in test [7]. Further, the Potency result in test [4] is “inactive”.
For `Clc1ccc2c(Cl)ccnc2c1`, the Potency result in [1], in test [2], in [3], in test [4], in test [5] and in test [6] was “inactive” each time. Besides, the Potency entry in [7] is “inactive”. Also, the result in test [8] was inactive.
Take `CCc1cccc(CC)c1`: the Potency result in test [1], in test [9], in test [2], in test [3], in test [6] and in test [7] was “inactive” in each case. Moreover, the result in [8] was inactive.
With `CC/C=C\C/C=C\C/C=C\CCCCCCCC(=O)OC`, the Potency in test [1] was 48.6 µM (active). The Potency entry in test [9], in test [2], in test [3], in test [4], in test [5] and in test [6] was “inactive” throughout. Also, the Potency result in test [7] was “inactive”. Besides, the result in [8] was inactive.
For the molecule `Cn1ccnc1`, the Potency entry in test [1], in test [2], in [3], in [4], in test [5] and in test [6] was “inactive” throughout. In addition, the Potency entry in test [7] was “inactive”. In addition, the result in test [8] was inactive.
As for `CC(C=O)c1ccccc1` (stereo not drawn), the Potency entry in test [1], in [9], in test [2], in [3], in test [4] and in [5] was “inactive” in each case. Moreover, the Potency result in [6] and in test [7] was “inactive” throughout. Further, the outcome in [8] was inactive.
As to `CCOc1nc(F)cc2nc(S(=O)(=O)Nc3c(Cl)cccc3C(=O)OC)nn12`, the Potency entry in [1], in test [9], in [2], in test [3], in [4] and in test [5] was “inactive” each time. For the same molecule, the Potency entry in test [6] and in test [7] was “inactive” each time. Further, the result in [8] was inactive.
Consider `CSc1ccc(O)cc1C`, for which the Potency in test [1] was 61.1 µM (active). Further, the Potency result in test [9], in test [3], in [4], in test [5] and in test [6] was “inactive” throughout. Besides, in test [8], the result was inactive.
For `CC/C=C(\C)C=O`, the Potency entry in test [1], in test [2], in test [3], in test [4], in test [5] and in [6] was “inactive” in each case. For the same molecule, the Potency result in test [7] was “inactive”. Further, in [8], the outcome was inactive.
As for `C[C@H]1O[C@@H](O[C@H]2CC[C@@]3(C)[C@H](CC[C@@H]4[C@@H]3C[C@@H](O)[C@]3(C)[C@@H](C5=CC(=O)OC5)CC[C@]43O)C2)C[C@H](O)[C@@H]1O[C@H]1C[C@H](O)[C@H](O[C@H]2C[C@H](O)[C@H](O[C@@H]3O[C@H](CO)[C@@H](O)[C@H](O)[C@H]3O)[C@@H](C)O2)[C@@H](C)O1`, the Potency was 0.168 µM (active) in [1] and 0.188 µM (active) in [2]. Moreover, the Potency entry in test [9], in [3] and in test [6] was “inactive” in each case. Besides, in test [8], the result was inactive.
With `CN1CC[C@H](c2c(O)cc(O)c3c(=O)cc(-c4ccccc4Cl)oc23)[C@H](O)C1`, the Potency result in test [1], in test [9], in test [2] and in test [6] was “inactive” in each case.
Regarding `COc1cc2ncnc(Nc3cccc(Cl)c3)c2cc1OC`, the figures for the activity change, negative = cytotoxicity in test [1], in test [2] and in test [6] were -15.7% [at 19 µM], 0.759% [at 19 µM] and -5.87% [at 19 µM], respectively. For the same molecule, the values for the activation in test [3] and in test [8] were -1.36% [at 19 µM] and -0.0125% [at 19 µM], respectively. For the same molecule, the cAMP activity change in [4] was 2.68% [at 18.9 µM, stronger effect = higher value]. For the same molecule, the activity change, negative = inhibition in [5] is 1.54% [at 19 µM].
For `O=C(CCN1CCC(c2ccccc2)C1)c1ccc2c(c1)OCCO2` (stereo not drawn), the Potency result in test [1], in test [2], in [3], in test [4], in [5] and in [6] was “inactive” each time. The Potency result in [7] is “inactive”.
Regarding `Cc1ccc(N=Nc2c(O)ccc3ccccc23)c(C)c1`, the Potency entry in test [1], in test [2], in [3], in [4] and in test [5] was “inactive” throughout. Besides, the Potency in [6] is 7.5 µM (active). Moreover, the outcome in test [8] was inactive.
`c1ccc(-c2nc3ccccc3[nH]2)cc1`: the Potency entry in test [10], in test [3], in [4], in test [5] and in [6] was “inactive” in each case. Besides, the result in test [8] was inactive.
As for `COCCC(=O)OC`, the Potency entry in test [1], in [2], in test [3], in test [4], in test [5] and in [6] was “inactive” throughout. Further, the outcome in test [8] was inactive.
Turning to `O=C1CCC(=O)N1`, the Potency entry in test [1], in test [9], in test [2], in [3], in test [4] and in test [5] was “inactive” in each case. Besides, the Potency entry in test [6] and in test [7] was “inactive” throughout. Further, the outcome in test [8] was inactive.
In the case of `CCc1cccc(C)c1N(C(=O)C(=O)O)C(C)COC` (stereo not drawn), the Potency result in test [1], in [2], in test [3], in test [4], in [5] and in [6] was “inactive” each time. Further, the Potency entry in test [7] is “inactive”. Also, the outcome in test [8] was inactive.
In the case of `CN(C/C=C/c1ccccc1)Cc1cccc2ccccc12`, the Potency result in [10], in [3] and in test [4] was “inactive” throughout. Besides, the outcome in test [8] was inactive.
As for `Cc1cc(F)ccc1-c1cc(N2CC[C@@H](O)[C@H]2CO)ncc1N(C)C(=O)C(C)(C)c1cc(C(F)(F)F)cc(C(F)(F)F)c1`, the Potency in [1] was 47.8 µM (active); in test [2] it was 53.6 µM (active). Besides, the Potency result in test [9], in [3], in test [4], in [5] and in test [6] was “inactive” each time.
In the case of `CCN(CC)c1ccc2c(c1)Oc1cc(N(CC)CC)ccc1C21OC(=O)c2ccccc21`, the values for the Potency in test [1] and in [6] were 10.6 µM (active) and 5.31 µM (active), respectively. Besides, the Potency entry in test [9], in test [3] and in [7] was “inactive” each time. For the same molecule, in test [8], the result was inactive.
As to `CCOC(=O)OC(=O)OCC`, the Potency entry in [1], in test [2], in [3], in test [4], in test [5] and in [6] was “inactive” each time. Further, the Potency result in test [7] is “inactive”. Besides, the outcome in test [8] was inactive.
